Measurements taken from PubChem BioAssay AID651730 (NMMLSC, 2012).
Calls of active or inactive are those of the source. No rule for the calls is given here.

assay: V-ATPase regulators in yeast, S. cerevisiae, pHLuorin, powder sets 2-3, dose response (AID 651730); conditions: S. cerevisiae vacuolar pH, pHluorin fluorescence; series mostly up to 100 µM

outcome, inactive:
CN(C)S(=O)(=O)c1cccc(C(=O)N2CCN(c3nc4ccc(F)cc4s3)CC2)c1
O=C(c1cccc(C(F)(F)F)n1)N1CCN(c2nc3ccc(F)cc3s2)CC1
CN(C)Cc1cccc(C(=O)Nc2ccccc2N2CCOCC2)c1
CN(C)S(=O)(=O)c1cccc(C(=O)Nc2ccccc2N2CCOCC2)c1
O=C(c1cc(Cl)ccn1)N1CCN(c2nc3ccc(F)cc3s2)CC1
O=C(Nc1ccccc1N1CCOCC1)c1ccc(Br)o1
Nc1ncc(C(=O)Nc2ccccc2N2CCOCC2)o1
CN(C)C(=O)c1cccc(C(=O)N2CCN(c3nc4ccc(F)cc4s3)CC2)c1
COCc1ccc(C(=O)Nc2ccccc2N2CCOCC2)o1
O=C(c1ccc(Br)o1)N1CCN(c2nc3ccc(F)cc3s2)CC1
Cc1cccc(C(=O)Nc2ccccc2N2CCOCC2)n1
O=C(c1cncc(Cl)n1)N1CCN(c2nc3ccc(F)cc3s2)CC1
CC(C)(C)c1ccc(C(=O)Nc2ccccc2N2CCOCC2)o1
Cc1ccc(C(=O)Nc2ccccc2N2CCOCC2)o1
O=C(Nc1ccccc1N1CCOCC1)c1cc(Cl)ccn1
NC(=O)c1ccc(C(=O)N2CCN(c3nc4ccc(F)cc4s3)CC2)o1
O=C(c1cc(C(F)(F)F)ccn1)N1CCN(c2nc3ccc(F)cc3s2)CC1
Cc1ccnc(C(=O)N2CCN(c3nc4ccc(F)cc4s3)CC2)c1
N#Cc1cccc(C(=O)Nc2ccccc2N2CCOCC2)c1
Nc1ncc(C(=O)N2CCN(c3nc4ccc(F)cc4s3)CC2)o1
O=C(Nc1ccccc1N1CCOCC1)c1cncc(Cl)n1
COCc1cccc(C(=O)N2CCN(c3nc4ccc(F)cc4s3)CC2)c1
N#Cc1ccnc(C(=O)N2CCN(c3nc4ccc(F)cc4s3)CC2)c1
NC(=O)c1cccc(C(=O)N2CCN(c3nc4ccc(F)cc4s3)CC2)c1
O=C(c1cccc(C(F)(F)F)c1)N1CCN(c2nc3ccc(F)cc3s2)CC1
NS(=O)(=O)c1cccc(C(=O)Nc2ccccc2N2CCOCC2)c1
CS(=O)(=O)c1ccc(C(=O)N2CCN(c3nc4ccc(F)cc4s3)CC2)o1
O=C(Nc1ccccc1N1CCOCC1)c1cccc(Br)n1
O=C(c1cccc(Br)n1)N1CCN(c2nc3ccc(F)cc3s2)CC1
Nc1cncc(C(=O)N2CCN(c3nc4ccc(F)cc4s3)CC2)n1
